Data: the OligoGym collection

What follows are sequences tested against CLDN9 (assay: pooled miR-30 sensor sort-seq; sequence = guide strand). Settings: shRNA.
Note: reference of the scale not given here.

Row | Sequence | sensor-assay potency score (higher = more potent)
1 | TTGTCCAGTCCAGATGCACCCG | -0.545
2 | ATGATGGCGTGCGCCGTCCAGC | -1.9
3 | TTGTAGAAGTCCTGGATGATGG | -1.14
4 | TAGAAGTCCTGGATGATGGCGT | 0.302
5 | ATGAGCACCAGGATGCCGGCGA | -0.538
6 | TTCGTCCTCCACACACGTGGTA | -0.498
7 | TCCACACACGTGGTACACTGGG | -1.23
8 | TAGCCCAGCCGAGGTCCGCGGG | -1.28
9 | TTGCACTGCATCTGGCCCGTGC | -0.338
10 | TTTGGAGCCAACGAGCTGCTGC | -0.374
11 | TCGTCCTCCACACACGTGGTAC | -1.58

These sequences were tested against CLEC9A in the same assay as above. Settings: shRNA.

Row | Sequence | sensor-assay potency score (higher = more potent)
12 | TTCTCTTGACTGGTGTGCCAAA | -1.18
13 | TAAACAATTCTCTTGACTGGTG | -0.135
14 | TAGCTGACTGGGATCTCTCTGC | -0.395
15 | TCACAAGACAGCATGCTCCTGA | 0.87
